Experimental data taken from PubChem BioAssay (NCI).
Compounds without any hit were thinned out: in the full panel of roughly 79,000, 15% have a hit. Activity calls are given as the source filed them. No stated cut-off is given here; in the data, active means growth inhibition above about 70%; inactive means the rest.

Assay: NCI Yeast Anticancer Drug Screen. Data for the sgs1 strain (AID 173);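 further: 0% = growth of vehicle-only control cultures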
Details: S. cerevisiae sgs1 mutant, stronger effect = higher value
Procedure: Growth inhibition of yeast strains with defined genetic alterations is measured as a screen for potential anti-cancer activity. Selected strains with alterations in DNA damage repair or cell cycle control were exposed to compounds and growth inhibition was measured relative to vehicle treated controls. The strain used in this assay is sgs1

Measured: growth inhibition

O=C([O][Sn]([O]C(=O)c1ccccc1)([c]1ccccc1)[c]1ccccc1)c1ccccc1
active: at 100.0 µM 84%
inactive: at 1.2 µM 28% | at 3.7 µM 26% | at 11.0 µM 30% | at 33.0 µM 45%

O=C1OC(=O)C2CCCC3CCCC1C32 (stereo not given)
inactive: at 1.2 µM 26%
active: at 3.7 µM 78% | at 11.0 µM 93% | at 33.0 µM 94% | at 100.0 µM 98%

[O-][n+]1c2ccc(O)cc2nc2ccc(Br)cc21
active: at 33.0 µM 74% | at 100.0 µM 84%
inactive: at 1.2 µM 4% | at 3.7 µM 8% | at 11.0 µM 28%

Cc1ccc(S(=O)(=O)NNC(=S)Nc2cccc3ccccc23)cc1
inactive: at 1.2 µM 2% | at 3.7 µM 4% | at 11.0 µM 10% | at 33.0 µM 18% | at 100.0 µM 17%

O=C(CCCN1CCC(O)(c2ccc(Cl)cc2)CC1)c1ccc(F)cc1
inactive: at 1.2 µM 15% | at 3.7 µM 23% | at 11.0 µM 46% | at 33.0 µM 43% | at 100.0 µM 52%

O=C(/C=C\c1ccc(Cl)cc1Cl)c1cccs1
inactive: at 1.2 µM 0% | at 3.7 µM 1% | at 11.0 µM 12% | at 33.0 µM 33% | at 100.0 µM 45%

CCN(CC)CCN1C(=O)c2cccc3cc(OC)cc(c23)C1=O
inactive: at 1.2 µM -4% | at 3.7 µM 40% | at 11.0 µM 42% | at 33.0 µM 36% | at 100.0 µM 42%

CCC#CCCCOC(=O)c1cc([N+](=O)[O-])cc([N+](=O)[O-])c1
inactive: at 1.2 µM -1% | at 3.7 µM 3% | at 11.0 µM 23%
active: at 33.0 µM 98% | at 100.0 µM 99%
